Measurements reported in PubChem BioAssay AID504848 (National Center for Advancing Translational Sciences (NCATS), 2011).
About 1,400 (61%) of roughly 2,300 compounds were called active. Inconclusive results (about 29%) are left out. Calls come from the whole dose curve; as a rule, active = well fitted inhibition curve with a large enough effect; inconclusive = small, poorly fitted or top-dose-only effect, or effect the other way; inactive = no such curve, though single readings can be large or run the other way. So high a share suggests a set chosen from earlier hits. The list shows a part of the results.

experiment: Confirmation screen for delayed death inhibitors of the malarial parasite plastid, 96 hour incubation; note: nearly all actives have a fitted effect of over 60% in size; conditions: P. falciparum luciferase growth in erythrocytes; series mostly up to 28.7 µM
Procedure, shortened: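 Two-generation (96 h, 37 C) exposure of P. falciparum carrying an integrated firefly luciferase reporter in erythrocytes, 0.1% parasitemia and 2% hematocrit final, Albumax-supplemented RPMI. Luminescence decrease measures growth inhibition.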
Potency is the fitted concentration of half-maximal effect.

Row | SMILES | Potency
1 | CCc1cc(SC#N)ccc1N | 8.91 µM (active)
2 | CCOc1ccc(CN2CCN(Cc3ccc4cc(F)ccc4n3)CC2CCO)cc1 (stereo unspecified) | 14.1 µM (active)
3 | C=CCSC(=C(C#N)C#N)c1cc2c([nH]1)CCCC2 | 4.47 µM (active)
4 | Clc1ccc(-c2c[n+](Cc3ccc(Br)cc3)c3n2CCCCC3)cc1 | 0.0251 µM (active)
5 | CCOC(=O)c1c(NC(=O)CSc2ccccc2C(=O)O)sc(C)c1C | inactive
6 | CCOC(=O)c1c(-c2ccc(-c3ccccc3)cc2)csc1NC(=O)c1cccc(N2C(=O)CCC2=O)c1 | 2.24 µM (active)
7 | Cc1ccc(NC(=O)CSc2nc3ccccc3c(=O)n2CCCN2CCCCC2)cc1Cl | 6.31 µM (active)
8 | NC1=NC[C@H](Cc2ccc(O)cc2)N1CCc1cccc(F)c1 | 3.16 µM (active)
9 | O=C(CNC(=O)c1ccco1)OCC(=O)c1ccccc1 | inactive
10 | CC(=O)c1ccc(NC(=S)Nc2ccc3cn[nH]c3c2)cc1 | inactive
11 | CC(C)NS(=O)(=O)c1ccc(NC(=S)NC(=O)c2ccc(-c3ccccc3)cc2)cc1 | 5.01 µM (active)
12 | Nc1ccccc1C#CC(=O)c1ccccc1 | 14.1 µM (active)
13 | Cc1ccc(-c2nc(-c3cccnc3)sc2CC(=O)Nc2ccc(C)c(Cl)c2)cc1 | 4.47 µM (active)
14 | Cc1cccc(CS(=O)(=O)c2ncc(Cl)c(C(=O)Nc3c(C)cccc3C)n2)c1 | inactive
15 | CCOC(=O)N1C/C(=C\c2ccccc2)C(=O)/C(=C/c2ccccc2)C1 | 4.47 µM (active)
16 | CCOc1ccccc1C1N=C(c2ccc(OC)cc2)CC(c2ccccc2O)N1 (stereo unspecified) | 12.6 µM (active)
17 | OC(CN1C2=NCCN2c2ccccc21)c1ccc2c(c1)OCO2 (stereo unspecified) | 2.51 µM (active)
18 | O=C(NCc1ccc2[nH]c3c(c2c1)CCCC3)c1ccc(S(=O)(=O)N2CCCC2)cc1 | 12.6 µM (active)
19 | C[n+]1ccn(CC(=O)c2ccc(Cl)cc2)c1 | 14.1 µM (active)
20 | Cc1cccc(-n2ncc3c2CCCC3NC(=O)C2=CC(=O)CC(C)(C)O2)c1C (stereo unspecified) | 12.6 µM (active)
21 | Cc1ccc(-n2ncc3c(SCc4ccccn4)ncnc32)c(C)c1 | 14.1 µM (active)
22 | CCOC(=O)c1ccc(Nc2nc(=O)c3cccnc3s2)cc1 | inactive
23 | Brc1ccccc1-c1nnc(COc2ncnc3c2cnn3-c2ccccc2)o1 | inactive
24 | CC1Cc2ccccc2N1CC(=O)Nc1ccc2c(c1)OCCCO2 (stereo unspecified) | 15.8 µM (active)

Row | SMILES | Potency
25 | CCOc1ccc(Cl)cc1C1=CC(=O)C[C@H](c2ccc(OC)cc2)C1 | 12.6 µM (active)
26 | CN1CCN(C(=O)CCN2C(=O)/C(=C/c3cccc(Br)c3)SC2=S)CC1 | 3.98 µM (active)
27 | COC(=O)C1=C(C)Nc2ncnn2C1c1ccccn1 (stereo unspecified) | inactive
28 | Cc1cc(NC(=O)CSc2sc3c(O)cc(=O)[nH]c3c2C#N)ccc1Br | 5.62 µM (active)
29 | CCOC(=O)CSc1nc2sc3c(c2c(=O)n1C1CCCCC1)CCN(C)C3 | 2 µM (active)
30 | CCCOc1ccc(/C=C/C(=O)NC2CCCCC2)cc1OC | 15.8 µM (active)
31 | O=[N+]([O-])c1ccc(-c2c(-c3ccccc3)ncc3ccc(F)cc23)cc1 | 12.6 µM (active)
32 | CCC(=O)NCCc1cc2ccc(C)cc2[nH]c1=O | inactive
33 | C=CCNC(=O)c1onc(CSc2ccc(C(C)C)cc2)c1C(=O)O | inactive
34 | O=C(CSc1cccc2cccnc12)N/N=C/c1cccnc1 | 12.6 µM (active)
35 | S=C(NCc1ccncc1)Nc1ccc(Br)cc1Cl | 12.6 µM (active)
36 | Cc1c(OCC(=O)NCc2cccnc2)ccc2c3c(c(=O)oc12)CCCC3 | 12.6 µM (active)
37 | Clc1cccc(OCCCCCN2CCOCC2)c1 | inactive
38 | CCCCn1c(=O)[nH]c(=O)c2c1nc(Cn1ncc(Cl)c(Cl)c1=O)n2CCC | 10 µM (active)
39 | COC(=O)c1ccccc1SC1CC(=O)N(c2ccccc2)C1=O (stereo unspecified) | inactive
40 | O=C(NCc1ccccn1)c1cc(-c2ccc(-c3ccccc3)cc2)nc2ccccc12 | 15.8 µM (active)
41 | O=C(CCN1C(=O)c2ccccc2C1=O)C1=NN[C@@H]2C(=O)N(c3ccc(F)cc3)C(=O)[C@H]12 | inactive
42 | COc1ccccc1-c1cc(C(=O)N/N=C/c2ccc(C)o2)c2ccccc2n1 | inactive
43 | COc1cccc(NC(=O)c2ccc(CN3CCN(c4ccccc4)CC3)cc2)c1 | 14.1 µM (active)
44 | COc1cc(/C=C/C(=O)NC(=O)c2ccccc2O)ccc1OC(C)=O | 8.91 µM (active)
45 | CCOC(=O)C(C(=O)OCC)C(Nc1cccc(Br)c1)c1ccccc1 (stereo unspecified) | 10 µM (active)
46 | CCN1CCN(c2ncnc3c2c(-c2ccccc2)cn3-c2ccc(F)cc2)CC1 | 10 µM (active)
47 | COc1ccc(C2c3c(ncn(CCN4CCOCC4)c3=N)Oc3ccc4ccccc4c32)cc1OC (stereo unspecified) | 2 µM (active)
48 | O=C(CCl)N1CCN(CC(=O)N2CCCC2)CC1 | 14.1 µM (active)

Row | SMILES | Potency
49 | CCCSc1sc(C(=O)OC)c(-c2cccs2)c1C#N | inactive
50 | C=CCNC(=O)c1onc(CSc2cccc(C)c2)c1C(=O)O | inactive
51 | N#Cc1cc(Oc2cccc3cccnc23)c(-n2nnc3ccccc32)cc1C#N | 5.62 µM (active)
52 | CCn1c(=O)n(CC)c2cc(N3CCCC3)c(NC(=O)c3ccc(C)cc3)cc21 | 7.08 µM (active)
53 | COCCn1c(C)cc(C(=O)CSc2cc(C)c3ccc(OC)cc3n2)c1C | 17.8 µM (active)
54 | CC(=O)c1ccc(N/N=C(/C(N)=O)C2=NC(C)(C)Cc3ccccc32)cc1 | 6.31 µM (active)
55 | COc1cc([N+](=O)[O-])ccc1NC(=O)Nc1cccnc1 | 10 µM (active)
56 | COc1ccc(Cc2nc3ccc(C(=O)NCCc4ccccn4)cc3o2)cc1OC | 11.2 µM (active)
57 | CCN(CCN1CCCC1)C(=O)c1cc(COc2ccccc2SC)on1 | 12.6 µM (active)
58 | Cn1c(CCN2CCCC2)nc2cc(NS(=O)(=O)c3ccc(Cl)cc3)ccc21 | 6.31 µM (active)
59 | O=[N+]([O-])c1ccc(Sc2cccc3cccnc23)c([N+](=O)[O-])c1 | 2.82 µM (active)
60 | CCCCN(C)CCNC(=O)c1cc2c(=O)[nH]c3ccccc3c2n1C | 12.6 µM (active)
61 | CCOCCCn1c(C)nc2c(c1=O)c1nc3ccccc3nc1n2CCC1=CCCCC1 | 3.16 µM (active)
62 | S=c1[nH]nc(-c2ccccn2)n1/N=C/c1ccc(-c2ccccc2Br)o1 | inactive
63 | CCOC(=O)c1cc(-c2ccccc2)sc1NC(=O)C(C)OC(=O)c1cccnc1Cl (stereo unspecified) | 6.31 µM (active)
64 | CCOc1ccc(CCn2c(-c3ccco3)nc3ccccc3c2=O)cc1OCC | 10 µM (active)
65 | O=C(CSc1nc2ccccc2c(=O)[nH]1)Nc1cccc([N+](=O)[O-])c1 | 14.1 µM (active)
66 | Cc1c(C(c2ccc(Br)cc2)c2c(C)n(C)n(-c3ccccc3)c2=O)c(=O)n(-c2ccccc2)n1C | 11.2 µM (active)
67 | CCc1noc(C)c1C(=O)N1CCC(CCC(=O)Nc2cccc(C)c2)CC1 | 6.31 µM (active)
68 | O=C(c1ccc2c(c1)N(Cc1cccc(Cl)c1)C(=O)c1ccccc1S2(=O)=O)N1CCN(c2ccccn2)CC1 | 2.82 µM (active)
69 | Cc1ccc(OCC(=O)Nn2cnnc2)c(Br)c1 | inactive
70 | Cc1ccc(-c2csc3nc[nH]c(=O)c23)cc1 | inactive
71 | COc1ccc(CN(C(=O)/C=C/C(=O)c2ccc(OC)cc2O)C(C(=O)NC2CCCCC2)c2ccncc2)cc1 (stereo unspecified) | 6.31 µM (active)
72 | CCOC(=O)C[n+]1c(C)ccc2c1CCC2 | 12.6 µM (active)

Row | SMILES | Potency
73 | O=[N+]([O-])c1ccc(C(O)C[n+]2ccccc2)cc1 (stereo unspecified) | 10 µM (active)
74 | Cc1ccc(NC(=O)c2ccc(Nc3c([N+](=O)[O-])cc([N+](=O)[O-])cc3[N+](=O)[O-])cc2)cc1 | 2.24 µM (active)
75 | Cc1n[nH]c(=S)n(/N=C/c2ccccn2)c1=O | inactive
76 | COc1ccc(Cl)cc1/C=C/c1ccc2cccc(O)c2n1 | 5.62 µM (active)
77 | CCC(=O)N1CCN(c2ccc(NC(=O)c3ccc([N+](=O)[O-])o3)cc2Cl)CC1 | 7.94 µM (active)
78 | Cn1cc([N+](=O)[O-])c(C(=O)Nc2nccs2)n1 | inactive
79 | O=C(O)c1cc2ccccc2c(N=Nc2cccnc2)c1O | 3.98 µM (active)
80 | O=C1CN(c2nc(-c3cccnc3)nc3scc(-c4ccccc4)c23)CCN1 | inactive
81 | C[N+]1(CCCCSc2ccc(O)cc2)CCCCC1 | 4.47 µM (active)
82 | Cn1nc(C(F)(F)F)c(C(=O)Nc2ccc(F)cc2F)c1Sc1ccc(C(F)(F)F)cc1 | 7.94 µM (active)
83 | COc1ccc(NS(=O)(=O)c2ccc(N3CCOCC3)c(NC(=O)c3ccc(OC)cc3)c2)cc1 | 11.2 µM (active)
84 | COc1ccccc1CNC(=O)c1ccc(-c2ccccc2Cl)o1 | 6.31 µM (active)
85 | O=C(N/N=C/C(Cl)=C\c1ccccc1)c1cccs1 | 4.47 µM (active)
86 | CCOC(=O)c1ccc2c(c1)n(CC)c(/C=C/N(C)c1ccccc1)[n+]2CC | 0.0891 µM (active)
87 | Cn1c(=O)n(C)c2cc(NC(=O)CCl)ccc21 | 2 µM (active)
88 | O=C(C[C@H]1C(=O)N(Cc2ccccc2)C[C@@H]1Cc1ccccc1)Nc1ccccc1 | 11.2 µM (active)
89 | COc1ccc(-c2cc(C(=O)Nc3cc(C)n(Cc4ccc(Cl)cc4)n3)no2)cc1OC | 0.316 µM (active)
90 | COc1ccc2cc(C(=O)/C=C/c3cc(OC)c(O)c(OC)c3)ccc2c1 | 15.8 µM (active)
91 | O=C(c1ccc2c(=O)n3c(nc2c1)CCCCC3)N1CCN(c2ccc([N+](=O)[O-])cc2)CC1 | 6.31 µM (active)
92 | Cc1cc(C)cc(-n2c(N)c(C(=O)Nc3c(C)n(C)n(-c4ccccc4)c3=O)c3nc4ccccc4nc32)c1 | 3.16 µM (active)
93 | Cc1cc(/C=C2/SC(=O)NC2=O)c(C)n1-c1ccc(N2CCOCC2)cc1 | 12.6 µM (active)
94 | COc1ccc(OC)c(NC(=O)c2ccccc2N(C)S(=O)(=O)c2ccc(C)cc2)c1 | 15.8 µM (active)
95 | CSC1=NC(C)(C)C=C(/C=C/c2ccc(Cl)cc2Cl)N1 | 1.78 µM (active)
96 | O=C(c1cccs1)N1CCCN(c2ncnc3scc(-c4ccccc4)c23)CC1 | 12.6 µM (active)
